# Measurements: ChEMBL document CHEMBL2218924, “A broad activity screen in support of a chemogenomic map for kinase signalling research and drug discovery” (Biochem J, 2013)
# What was measured:
# [1] = molecular target: T1, CDK9/cyclin T1 (Homo sapiens) (UniProt O60563+P50750); conditions: at 1 µM
# [2] = molecular target: T1, CDK9/cyclin T1 (Homo sapiens); conditions: at 10 µM
# [3] = molecular target: T2, Serine/threonine-protein kinase Chk1 (Homo sapiens) (UniProt O14757); conditions: at 1 µM
# T2 sequence (whole entry): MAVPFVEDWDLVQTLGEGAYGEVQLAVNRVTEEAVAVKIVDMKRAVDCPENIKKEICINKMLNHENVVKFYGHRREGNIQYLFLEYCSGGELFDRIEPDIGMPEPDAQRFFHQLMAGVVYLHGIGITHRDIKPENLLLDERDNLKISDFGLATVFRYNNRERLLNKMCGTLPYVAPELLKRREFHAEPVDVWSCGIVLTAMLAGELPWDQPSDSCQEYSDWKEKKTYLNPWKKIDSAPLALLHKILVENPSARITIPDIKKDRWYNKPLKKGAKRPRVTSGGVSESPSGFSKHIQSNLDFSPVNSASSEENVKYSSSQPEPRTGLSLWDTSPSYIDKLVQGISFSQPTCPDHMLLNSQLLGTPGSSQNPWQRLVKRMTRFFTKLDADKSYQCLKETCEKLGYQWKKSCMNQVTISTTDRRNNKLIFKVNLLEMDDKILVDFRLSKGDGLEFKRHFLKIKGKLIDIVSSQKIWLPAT
# [4] = molecular target: T2, Serine/threonine-protein kinase Chk1 (Homo sapiens); conditions: at 10 µM
# [5] = molecular target: Casein kinase I isoform gamma-1 (Homo sapiens) (UniProt Q9HCP0); conditions: at 10 µM
# Chain of Casein kinase I isoform gamma-1 (Homo sapiens) (Q9HCP0 whole entry, looked up, canonical isoform): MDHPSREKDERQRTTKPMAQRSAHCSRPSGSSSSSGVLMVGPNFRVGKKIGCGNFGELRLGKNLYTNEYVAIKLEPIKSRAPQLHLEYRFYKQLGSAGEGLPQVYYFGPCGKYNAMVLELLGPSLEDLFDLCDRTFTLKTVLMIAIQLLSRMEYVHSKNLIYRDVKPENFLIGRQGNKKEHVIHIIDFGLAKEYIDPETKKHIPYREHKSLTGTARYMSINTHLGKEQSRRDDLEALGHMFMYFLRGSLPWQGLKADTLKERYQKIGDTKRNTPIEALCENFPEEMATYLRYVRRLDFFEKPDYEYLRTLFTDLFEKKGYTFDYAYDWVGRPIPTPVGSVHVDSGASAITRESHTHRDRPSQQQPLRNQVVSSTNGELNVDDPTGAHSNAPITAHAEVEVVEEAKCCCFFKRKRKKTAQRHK
# [6] = molecular target: Casein kinase I isoform delta (Homo sapiens) (UniProt P48730); conditions: at 1 µM
# Chain of Casein kinase I isoform delta (Homo sapiens) (P48730 whole entry, looked up, canonical isoform): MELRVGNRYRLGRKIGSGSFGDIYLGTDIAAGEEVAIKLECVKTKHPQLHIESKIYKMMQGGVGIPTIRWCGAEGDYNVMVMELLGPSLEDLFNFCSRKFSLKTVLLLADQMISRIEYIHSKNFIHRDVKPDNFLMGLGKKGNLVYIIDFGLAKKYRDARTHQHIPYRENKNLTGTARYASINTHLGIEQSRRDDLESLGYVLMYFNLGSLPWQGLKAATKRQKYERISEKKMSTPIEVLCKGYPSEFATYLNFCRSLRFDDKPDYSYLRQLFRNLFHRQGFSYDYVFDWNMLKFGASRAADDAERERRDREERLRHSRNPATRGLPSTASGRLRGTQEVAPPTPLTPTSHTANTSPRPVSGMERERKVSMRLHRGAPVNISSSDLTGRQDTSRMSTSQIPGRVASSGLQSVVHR
# [7] = molecular target: Casein kinase I isoform delta (Homo sapiens) (UniProt P48730); conditions: at 10 µM
# [8] = molecular target: T3, Casein kinase II (Homo sapiens) (UniProt P67870+P68400+P19784); conditions: at 1 µM
# T3 sequence (P19784 whole entry, looked up): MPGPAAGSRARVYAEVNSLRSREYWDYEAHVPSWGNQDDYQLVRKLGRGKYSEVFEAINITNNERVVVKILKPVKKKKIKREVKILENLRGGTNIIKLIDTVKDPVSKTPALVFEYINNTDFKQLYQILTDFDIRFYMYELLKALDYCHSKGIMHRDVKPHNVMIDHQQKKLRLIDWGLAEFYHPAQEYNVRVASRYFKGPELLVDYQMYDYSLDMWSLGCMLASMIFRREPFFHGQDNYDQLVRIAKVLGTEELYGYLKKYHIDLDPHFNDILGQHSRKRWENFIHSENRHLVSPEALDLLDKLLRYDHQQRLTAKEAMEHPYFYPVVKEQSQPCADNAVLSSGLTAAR
# T3 sequence (P67870 whole entry, looked up): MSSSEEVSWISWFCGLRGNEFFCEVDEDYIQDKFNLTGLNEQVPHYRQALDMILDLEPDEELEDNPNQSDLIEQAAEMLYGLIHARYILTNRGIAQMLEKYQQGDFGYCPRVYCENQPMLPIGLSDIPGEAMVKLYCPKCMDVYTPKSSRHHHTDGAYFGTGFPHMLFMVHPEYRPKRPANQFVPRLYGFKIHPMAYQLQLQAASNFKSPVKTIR
# T3 sequence (P68400 whole entry, looked up): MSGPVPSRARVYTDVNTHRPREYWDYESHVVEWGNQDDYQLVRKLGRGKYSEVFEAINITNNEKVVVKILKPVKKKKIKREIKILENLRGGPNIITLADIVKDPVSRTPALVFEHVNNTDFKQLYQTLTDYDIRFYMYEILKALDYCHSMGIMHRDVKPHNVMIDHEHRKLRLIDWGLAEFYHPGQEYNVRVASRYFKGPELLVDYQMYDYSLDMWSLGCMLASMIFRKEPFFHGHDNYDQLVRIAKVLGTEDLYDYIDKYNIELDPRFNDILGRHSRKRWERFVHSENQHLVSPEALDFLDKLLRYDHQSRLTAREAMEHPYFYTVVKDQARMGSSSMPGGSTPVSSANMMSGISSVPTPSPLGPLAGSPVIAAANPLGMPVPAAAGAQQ
# [9] = molecular target: T3, Casein kinase II (Homo sapiens); conditions: at 10 µM
# [10] = molecular target: Casein kinase II subunit alpha' (Homo sapiens) (UniProt P19784); conditions: at 1 µM
# Chain of Casein kinase II subunit alpha' (Homo sapiens) (P19784 whole entry, looked up): as the sequence (P19784 whole entry, looked up) above
# [11] = molecular target: Casein kinase II subunit alpha' (Homo sapiens) (UniProt P19784); conditions: at 10 µM
# [12] = molecular target: Dual specificity protein kinase CLK2 (Homo sapiens) (UniProt P49760); conditions: at 1 µM
# Chain of Dual specificity protein kinase CLK2 (Homo sapiens) (P49760 whole entry, looked up): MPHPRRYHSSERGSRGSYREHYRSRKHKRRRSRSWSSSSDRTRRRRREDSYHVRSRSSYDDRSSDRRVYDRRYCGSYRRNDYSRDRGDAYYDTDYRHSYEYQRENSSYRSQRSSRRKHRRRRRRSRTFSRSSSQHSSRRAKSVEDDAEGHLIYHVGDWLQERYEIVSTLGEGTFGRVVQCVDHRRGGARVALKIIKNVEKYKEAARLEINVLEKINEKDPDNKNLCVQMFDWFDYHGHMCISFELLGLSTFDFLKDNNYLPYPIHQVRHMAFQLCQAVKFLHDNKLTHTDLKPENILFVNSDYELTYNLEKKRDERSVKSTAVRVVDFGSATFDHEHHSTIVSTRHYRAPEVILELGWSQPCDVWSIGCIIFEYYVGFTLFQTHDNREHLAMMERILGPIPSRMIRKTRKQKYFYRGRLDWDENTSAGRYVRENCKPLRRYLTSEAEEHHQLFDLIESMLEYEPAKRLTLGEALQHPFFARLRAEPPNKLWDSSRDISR
# [13] = molecular target: Dual specificity protein kinase CLK2 (Homo sapiens) (UniProt P49760); conditions: at 10 µM
# [14] = molecular target: Dual specificity protein kinase CLK3 (Homo sapiens) (UniProt P49761); conditions: at 1 µM
# Chain of Dual specificity protein kinase CLK3 (Homo sapiens) (P49761 whole entry, looked up): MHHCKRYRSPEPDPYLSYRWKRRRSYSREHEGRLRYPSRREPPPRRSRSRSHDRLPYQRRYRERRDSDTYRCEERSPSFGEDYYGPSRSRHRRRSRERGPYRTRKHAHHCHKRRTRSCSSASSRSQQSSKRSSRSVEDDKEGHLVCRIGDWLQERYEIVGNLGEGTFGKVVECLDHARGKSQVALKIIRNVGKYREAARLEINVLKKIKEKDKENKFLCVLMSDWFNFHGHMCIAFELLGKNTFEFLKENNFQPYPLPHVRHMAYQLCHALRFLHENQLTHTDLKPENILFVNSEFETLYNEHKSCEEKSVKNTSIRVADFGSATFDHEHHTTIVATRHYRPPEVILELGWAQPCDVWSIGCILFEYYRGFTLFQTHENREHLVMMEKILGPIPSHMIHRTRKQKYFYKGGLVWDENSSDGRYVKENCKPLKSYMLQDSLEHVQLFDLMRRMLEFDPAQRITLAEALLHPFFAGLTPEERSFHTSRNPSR
# [15] = molecular target: Dual specificity protein kinase CLK3 (Homo sapiens) (UniProt P49761); conditions: at 10 µM
# [16] = molecular target: Tyrosine-protein kinase CSK (Homo sapiens) (UniProt P41240); conditions: at 1 µM
# Chain of Tyrosine-protein kinase CSK (Homo sapiens) (P41240 2-450 limits assumed): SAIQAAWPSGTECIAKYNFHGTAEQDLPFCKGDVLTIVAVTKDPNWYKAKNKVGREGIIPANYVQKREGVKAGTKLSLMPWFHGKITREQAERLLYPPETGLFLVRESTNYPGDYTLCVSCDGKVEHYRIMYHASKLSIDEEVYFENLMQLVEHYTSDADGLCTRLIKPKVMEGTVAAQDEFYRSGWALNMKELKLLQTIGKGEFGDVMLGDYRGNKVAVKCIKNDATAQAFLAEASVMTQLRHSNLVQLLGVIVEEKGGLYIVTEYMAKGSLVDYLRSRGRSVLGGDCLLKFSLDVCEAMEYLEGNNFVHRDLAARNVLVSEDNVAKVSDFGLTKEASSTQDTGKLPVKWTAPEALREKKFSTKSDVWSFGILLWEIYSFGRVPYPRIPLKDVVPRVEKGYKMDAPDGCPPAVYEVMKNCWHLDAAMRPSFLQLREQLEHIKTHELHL
# [17] = molecular target: Tyrosine-protein kinase CSK (Homo sapiens) (UniProt P41240); conditions: at 10 µM
# [18] = molecular target: Serine/threonine-protein kinase Chk2 (Homo sapiens) (UniProt O96017); conditions: at 1 µM
# Chain of Serine/threonine-protein kinase Chk2 (Homo sapiens) (O96017 whole entry, canonical isoform): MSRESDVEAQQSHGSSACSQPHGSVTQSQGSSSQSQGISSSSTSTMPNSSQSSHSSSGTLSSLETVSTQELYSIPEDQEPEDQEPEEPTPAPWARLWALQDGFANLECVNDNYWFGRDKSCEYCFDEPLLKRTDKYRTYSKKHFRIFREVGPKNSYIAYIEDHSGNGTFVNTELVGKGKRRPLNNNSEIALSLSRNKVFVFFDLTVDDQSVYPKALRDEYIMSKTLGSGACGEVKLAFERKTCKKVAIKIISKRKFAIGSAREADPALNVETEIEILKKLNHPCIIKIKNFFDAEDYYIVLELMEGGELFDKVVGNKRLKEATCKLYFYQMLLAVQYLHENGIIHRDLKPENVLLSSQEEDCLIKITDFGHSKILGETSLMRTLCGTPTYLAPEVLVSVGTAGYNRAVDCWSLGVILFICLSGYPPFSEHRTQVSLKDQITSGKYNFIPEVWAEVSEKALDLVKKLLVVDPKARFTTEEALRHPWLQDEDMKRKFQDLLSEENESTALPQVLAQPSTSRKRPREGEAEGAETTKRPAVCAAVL
# [19] = molecular target: Serine/threonine-protein kinase Chk2 (Homo sapiens) (UniProt O96017); conditions: at 10 µM
# [20] = molecular target: Casein kinase I isoform gamma-1 (Homo sapiens) (UniProt Q9HCP0); conditions: at 1 µM
SMILES,residual activity [1] [%],residual activity [2] [%],residual activity [3] [%],residual activity [4] [%],residual activity [5] [%],residual activity [6] [%],residual activity [7] [%],residual activity [8] [%],residual activity [9] [%],residual activity [10] [%],residual activity [11] [%],residual activity [12] [%],residual activity [13] [%],residual activity [14] [%],residual activity [15] [%],residual activity [16] [%],residual activity [17] [%],residual activity [18] [%],residual activity [19] [%],residual activity [20] [%]
c1cc(-c2cnn3cc(-c4ccc(OCCN5CCCCC5)cc4)cnc23)ccn1,35,5,101,87,63,21,3,82,27,26,1,26,3,62,23,100,64,–,–,–
O=C1NC(=O)c2c1c1c3ccccc3n3c1c1c2c2ccccc2n1C1CCC3O1,71,66,25,20,–,75,75,–,–,63,49,100,92,95,85,–,–,26,24,–
O=C1Nc2ccc3ncsc3c2/C1=C/c1c[nH]cn1,5,3,35,8,28,23,4,30,1,12,-1,8,3,38,3,104,96,50,15,70
N/C(=N\[N+](=O)[O-])N/N=C\c1ccc(-c2cccc([N+](=O)[O-])c2)o1,–,–,–,–,82,80,76,97,89,–,–,–,–,93,86,122,100,91,75,88
CCn1cnc2c(Nc3cccc(Cl)c3)nc(N[C@@H]3CCCC[C@@H]3N)nc21,8,0,83,28,6,89,51,91,57,–,–,10,4,76,30,–,69,59,12,30
COC(=O)[C@@]1(O)C[C@H]2O[C@]1(C)n1c3ccccc3c3c4c(c5c6ccccc6n2c5c31)C(=O)NC4,10,2,1,-1,57,79,37,93,82,108,90,1,4,72,33,71,18,3,1,93
COc1cc(OC)c(/C=C2\C(=O)Nc3ccccc32)c(OC)c1,94,48,88,81,70,37,6,88,91,94,90,–,–,83,81,–,99,89,78,101
COc1ccc2c(c1)/C(=C/c1cnc[nH]1)C(=O)N2,32,7,77,30,67,81,37,–,–,–,32,50,10,–,–,–,–,67,25,–
